# The panel holds about 79,000 compounds, 15% with a hit somewhere; the sample as a whole holds those more often. Unmarked numbers belong to inactive results. The source made the active and inactive calls. Cut-off read from the data, not from the text of the source: active = growth inhibition above about 70%; inactive = the rest.
# Legend:
# [1] = NCI Yeast Anticancer Drug Screen. Data for the rad52 strain (AID 147);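 note: 0% = growth of vehicle-treated control cultures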; conditions: S. cerevisiae rad52 mutant growth inhibition, active compounds read high
# How it was run: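 Yeast strain carrying a DNA damage repair alteration was exposed to test compounds. Growth inhibition was measured relative to vehicle-treated controls.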
# [2] = NCI Yeast Anticancer Drug Screen. Data for the wt1 strain (AID 149);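 note: 0% = growth of vehicle-treated wt1 cultures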; conditions: S. cerevisiae wt1 strain (SPY 50644) growth inhibition, active compounds read high
# How it was run: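 Compounds are added to wt1 yeast cultures. Growth is then measured. Inhibition is expressed relative to vehicle-treated controls.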
# [3] = NCI Yeast Anticancer Drug Screen. Data for the rad50EPP+ strain (AID 151);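 note: 0% = growth of vehicle-treated control cultures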; conditions: S. cerevisiae rad50 mutant strain, active compounds read high
# How it was run: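 Yeast strain carrying rad50 alteration (rad50EPP+) exposed to compounds; growth inhibition measured relative to vehicle-treated controls.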
# [4] = NCI Yeast Anticancer Drug Screen. Data for the mgt1 strain (AID 153); conditions: S. cerevisiae mgt1 mutant growth inhibition, active compounds read high
# How it was run: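 Yeast mgt1 strain (DNA repair/cell-cycle alteration panel) exposed to compounds; growth inhibition measured relative to vehicle-treated controls.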
# [5] = NCI Yeast Anticancer Drug Screen. Data for the rad50 strain (AID 155);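 note: 0% = growth of vehicle-only cultures of the same strain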; conditions: S. cerevisiae rad50 strain growth inhibition, active compounds read high
# How it was run: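 Inhibition values express reduced yeast growth in compound-treated cultures relative to vehicle-treated controls.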
# [6] = NCI Yeast Anticancer Drug Screen. Data for the mec2-1 strain (AID 157); conditions: S. cerevisiae mec2-1 strain, active compounds read high
# How it was run: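 mec2-1 yeast strain, carrying an alteration in DNA damage repair or cell cycle control, was exposed to compounds; growth inhibition was measured relative to vehicle-treated controls.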
# [7] = NCI Yeast Anticancer Drug Screen. Data for the rad14 strain (AID 159);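 note: 0% = growth of vehicle-treated control cultures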; conditions: S. cerevisiae rad14 strain growth inhibition, active compounds read high
# How it was run: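 A mutant yeast strain defective in DNA damage repair is treated with compound; inhibition of its growth is scored against untreated, vehicle-exposed cultures.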
# [8] = NCI Yeast Anticancer Drug Screen. Data for the sgs1 mgt1 strain (AID 161);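 note: 0% = growth of cultures given vehicle only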; conditions: S. cerevisiae sgs1 mgt1 strain, active compounds read high
# How it was run: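 Percent growth inhibition was derived by comparing compound-exposed mutant yeast with vehicle-exposed cultures. The strain carries alterations in DNA damage repair.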
# [9] = NCI Yeast Anticancer Drug Screen. Data for the bub3 strain (AID 167); conditions: S. cerevisiae bub3 mutant strain, active compounds read high
# How it was run: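 Steps: expose the mutant yeast strain to compound; grow alongside vehicle-treated cultures; measure growth; express inhibition against the vehicle cultures.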
# [10] = NCI Yeast Anticancer Drug Screen. Data for the wt2 strain (AID 169);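 note: 0% = growth of vehicle-treated yeast cultures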; conditions: S. cerevisiae wt2 strain growth inhibition, active compounds read high
# How it was run: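 Yeast cells were exposed to test compounds, and growth inhibition was measured relative to vehicle-treated controls.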
# [11] = NCI Yeast Anticancer Drug Screen. Data for the mlh1 strain (AID 171);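 note: 0% = growth of vehicle-treated control cultures of the same strain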; conditions: S. cerevisiae mlh1 strain growth inhibition, active compounds read high
# How it was run: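 Yeast carrying a defined genetic alteration in DNA damage repair or cell cycle control were exposed to test compounds. Growth inhibition was measured relative to vehicle-treated controls.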
# [12] = NCI Yeast Anticancer Drug Screen. Data for the sgs1 strain (AID 173);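 note: 0% = growth of vehicle-only control cultures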; conditions: S. cerevisiae sgs1 mutant, active compounds read high
# How it was run: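 Yeast mutant strains carrying defined defects in DNA damage repair or cell cycle control were exposed to test compounds. Growth inhibition was scored against vehicle-treated controls.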
# [13] = NCI Yeast Anticancer Drug Screen. Data for the mlh1 rad18 strain (AID 175); conditions: S. cerevisiae mlh1 rad18 strain growth inhibition, active compounds read high
# How it was run: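 Growth inhibition of the yeast strain was measured after compound exposure and expressed relative to vehicle-treated controls. The strain carries defined defects in DNA damage repair.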
# [14] = NCI Yeast Anticancer Drug Screen. Data for the rad18 strain (AID 177); conditions: S. cerevisiae rad18 mutant growth inhibition, active compounds read high
# How it was run: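 Yeast carrying a defined DNA damage repair alteration were exposed to compounds. Growth inhibition was expressed relative to vehicle-treated controls.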
# [15] = at 5.0 µM (retest, dose inferred, filed as 0.5)
# [16] = at 50.0 µM (retest, dose inferred, filed as 5.0)
compound,measurement,setting,value
O=C(/C=C/c1cccc2ccccc12)c1ccc(Cl)cc1,growth inhibition,[1]; at 1.2 µM,7%
same,growth inhibition,[1]; at 3.7 µM,7%
same,growth inhibition,[1]; at 11.0 µM,7%
same,growth inhibition,[1]; at 33.0 µM,-4%
same,growth inhibition,[1]; at 100.0 µM,-13%
same,growth inhibition,[2]; at 1.2 µM,-30%
same,growth inhibition,[2]; at 3.7 µM,-19%
same,growth inhibition,[2]; at 11.0 µM,-28%
same,growth inhibition,[2]; at 33.0 µM,-34%
same,growth inhibition,[2]; at 100.0 µM,-45%
same,growth inhibition,[3]; at 1.2 µM,-3%
same,growth inhibition,[3]; at 3.7 µM,4%
same,growth inhibition,[3]; at 11.0 µM,9%
same,growth inhibition,[3]; at 33.0 µM,0%
same,growth inhibition,[3]; at 100.0 µM,-12%
same,growth inhibition,[4]; at 1.2 µM,13%
same,growth inhibition,[4]; at 3.7 µM,11%
same,growth inhibition,[4]; at 11.0 µM,7%
same,growth inhibition,[4]; at 33.0 µM,8%
same,growth inhibition,[4]; at 100.0 µM,-5%
same,growth inhibition,[5]; at 1.2 µM,24%
same,growth inhibition,[5]; at 3.7 µM,27%
same,growth inhibition,[5]; [15],37%
same,growth inhibition,[5]; at 11.0 µM,24%
same,growth inhibition,[5]; at 33.0 µM,13%
same,growth inhibition,[5]; [16],98% (active)
same,growth inhibition,[5]; at 50.0 µM,83.5% (active)
same,growth inhibition,[5]; at 100.0 µM,13%
same,growth inhibition,[6]; at 1.2 µM,11%
same,growth inhibition,[6]; at 3.7 µM,14%
same,growth inhibition,[6]; [15],67%
same,growth inhibition,[6]; at 11.0 µM,-2%
same,growth inhibition,[6]; at 33.0 µM,-6%
same,growth inhibition,[6]; [16],99% (active)
same,growth inhibition,[6]; at 50.0 µM,74.6% (active)
same,growth inhibition,[6]; at 100.0 µM,-12%
same,growth inhibition,[7]; at 1.2 µM,-28%
same,growth inhibition,[7]; at 3.7 µM,-23%
same,growth inhibition,[7]; at 11.0 µM,-30%
same,growth inhibition,[7]; at 33.0 µM,-38%
same,growth inhibition,[7]; at 100.0 µM,-35%
same,growth inhibition,[8]; [15],-3%
same,growth inhibition,[8]; [16],42%
same,growth inhibition,[9]; at 1.2 µM,6%
same,growth inhibition,[9]; at 3.7 µM,11%
same,growth inhibition,[9]; [15],2%
same,growth inhibition,[9]; at 11.0 µM,9%
same,growth inhibition,[9]; at 33.0 µM,7%
same,growth inhibition,[9]; [16],17%
same,growth inhibition,[9]; at 100.0 µM,-6%
same,growth inhibition,[10]; at 1.2 µM,-25%
same,growth inhibition,[10]; at 3.7 µM,-19%
same,growth inhibition,[10]; at 11.0 µM,-28%
same,growth inhibition,[10]; at 33.0 µM,-33%
same,growth inhibition,[10]; at 100.0 µM,-33%
same,growth inhibition,[11]; at 1.2 µM,-33%
same,growth inhibition,[11]; at 3.7 µM,-24%
same,growth inhibition,[11]; at 11.0 µM,-34%
same,growth inhibition,[11]; at 33.0 µM,-46%
same,growth inhibition,[11]; at 100.0 µM,-49%
same,growth inhibition,[12]; at 1.2 µM,-21%
same,growth inhibition,[12]; at 3.7 µM,-22%
same,growth inhibition,[12]; at 11.0 µM,-27%
same,growth inhibition,[12]; at 33.0 µM,-34%
same,growth inhibition,[12]; at 100.0 µM,-48%
same,growth inhibition,[13]; [15],35%
same,growth inhibition,[13]; [16],99% (active)
same,growth inhibition,[13]; at 50.0 µM,80.4% (active)
same,growth inhibition,[14]; at 1.2 µM,3%
same,growth inhibition,[14]; at 3.7 µM,9%
same,growth inhibition,[14]; at 11.0 µM,5%
same,growth inhibition,[14]; at 33.0 µM,13%
same,growth inhibition,[14]; at 100.0 µM,14%

# From PubChem BioAssay (NCI)
